HT1080-NT tox: kills 2HG-producing HT-1080-NT fibrosarcoma cells. 360,000 tested, 1.6% active. AID 686970. HT-1080-NT fibrosarcoma viability, CellTiter-Glo ATP luminescence, 48 h. Potency, µM (series often up to 46.1 µM), for inactives: top-dose activity, negative = less viability, usual class: cytotoxic;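 note: NT is the 2HG producing partner of a matched IDH1 knockdown line; potency is the fitted concentration of half-maximal effect; 0% = DMSO-treated cells and -100% = media-only wells without cells; nearly all actives have a fitted effect of over 55% in size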
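A 48-hour cytotoxicity screen used HT-1080-NT cells plated 2 hours before compound delivery. ATP-based CellTiter-Glo luminescence measured viability, normalized to DMSO and no-cell controls.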
HT1080 IDH1KD tx: toxicity to HT-1080 IDH1 knockdown cells (counter line); AID 686971; 360,000 tested, 2% active; HT-1080 IDH1 knockdown viability, ATP luminescence, 48 h; Potency, µM (top dose mostly 46.1 µM), inactives show top-dose activity, negative = toxicity, usual class: cytotoxic;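 note: potency is the fitted concentration of half-maximal effect; 0% = DMSO wells and -100% = cell-free medium wells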
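Cytotoxicity counter-line: IDH1KD HT-1080, 48 h, CellTiter-Glo. Curves classed by r2, magnitude and activity.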
KB-3-1 cytotox: KB-3-1 parental cell cytotoxicity; 400,000 tested, 1.4% active; Potency, µM (doses to about 46.1 µM), actives largely listed as cytotoxic; KB-3-1 viability, CellTiter-Glo ATP luminescence, 72 h; note: potency is the fitted concentration of half-maximal effect; nearly all actives have a fitted effect of over 60% in size
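Multi-concentration cytotoxicity screen in KB-3-1 cells grown in DMEM lacking phenol red with 10% FBS. After 72 h at 37 °C with compound, ATP-dependent luminescence was recorded.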
IL1B secr inh: blocks inflammasome-driven IL-1 beta release | THP-1 LPS/ATP IL-1B secretion, AlphaLISA, 16 h; stronger effect = lower value | activity change, % at 57.5 µM | 360,000 tested, 4.7% active; in the data active = activity change below about -50%; inconclusive = mostly about -30% to -49%
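Secreted IL-1B measured by AlphaLISA bead assay after 16 h compound exposure of THP-1 cells; compounds (final up to 57.5 uM) added 1 h before LPS (250 ng/mL) and ATP (1.25 mM) stimulation; lower signal means less secretion.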
KB-V1 MDR tox: kills drug-selected multidrug resistant KB-V1 cells. KB-V1 MDR cells viability, CellTiter-Glo, 72 h. Potency, µM (highest dose often 46.1 µM), most hits filed as cytotoxic. 400,000 tested, 3.4% active. AID 1347076; note: potency is the fitted concentration of half-maximal effect; nearly all actives have a fitted effect of over 60% in size
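Cytotoxicity via CellTiter-Glo luminescence after 72 h compound exposure at 37 degrees C. Cells: drug-selected KB-V1 line, DMEM phenol-red free plus 10% FBS. Compounds tested at multiple concentrations; normalized data fitted to concentration-effect curves.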
The depositor's hits bear a star; i = inactive; ? = inconclusive; . = no result shown; ! = repeats disagree. The list is not random: actives were taken first. Their share in the collection is about 8.8%. Unless noted, calls come from the whole dose curve; as a rule, active = well fitted curve in the direction sought with a large enough effect; inconclusive = small, poorly fitted or top-dose-only effect, or another doubt; inactive = no such curve, though single readings can be large; an effect the other way counts as inactive or inconclusive. Unless noted, % is set by controls: 0 for no effect and ±100 for the full control effect.

SMILES	HT1080-NT tox	HT1080 IDH1KD tx	KB-3-1 cytotox	IL1B secr inh	KB-V1 MDR tox
CN(C)S(=O)(=O)c1ccc2nc(NC(=O)c3cccnc3)sc2c1	7%	7%	i	-7	i
COc1ccc(/C=C(/NC(=O)c2ccccc2)C(=O)N/N=C/c2ccc3c(c2)OCO3)cc1OC	?	-15%	i	-69*	i
N#Cc1c(N2CCN(C(=O)c3ccccc3Cl)CC2)nc(-c2ccccc2)c2c1CCCC2	-2%	-5%	i	-58*	i
CN(Cc1cccc(Cl)c1Cl)c1ccc(S(=O)(=O)N2CCCCC2)cc1[N+](=O)[O-]	8%	4%	i	-11	i
Cc1ccc(-n2c(-c3ccc(Cl)cc3)c[n+]3c2CCC3)cc1	?	?	4.6µM*	0	i
N#CCCN1CCN(Cc2cc(-c3ccccc3)ccc2O)CC1	?	?	i	-4	21µM*
Cc1cc(C(=O)CN2C(=O)NC3(CCCCC3)C2=O)c(C)n1C	6%	6%	i	0	?
NC(=O)c1ccc2c(=O)n3c(-c4cc(Cl)c(N)c(Cl)c4)csc3nc2c1	?	?	23µM*	-23	i
O=C(CN1CCOCC1)N1CCN(c2nnc(-c3ccccc3)c3ccccc23)CC1	7%	10%	i	-14	i
Cc1ccccc1/C=C/C12NC(=O)CN1c1ccccc1C2(C)C (stereo not drawn)	-16%	-8%	i	1	i
Cc1ccc(OCC(O)CNCc2ccc(F)cc2)cc1 (stereo not drawn)	?	?	i	-78*	i
C/C(Cl)=C\Cn1c(O)c(N=O)c2ccccc21	-21%	?	i	-98*	?
Cc1nn(-c2ccccc2)c2c1CC(=O)Nc1ccccc1-2	?	?	0.65µM*	27	1.6µM*
CCC(=O)N1CCc2cc(Br)cc(S(=O)(=O)NCCc3ccc(OC)c(OC)c3)c21	.	.	i	.	i
CCCCNC(=O)/C(C#N)=C/c1ccc(F)cc1F	-8%	-15%	i	-90*	i
COc1ccccc1N1CCN(CC(=O)Nc2ccc(CN3CCCCC3)cc2)CC1	2%	-2%	i	-11	i
CN(CC(=O)Nc1cccc(F)c1)C(=O)CCN1C(=O)C2CC=CCC2C1=O (stereo not drawn)	-2%	-2%	i	45	i
O=C(Cc1ccc(OCCc2ccccc2)cc1)NO	.	.	i	.	?
CC1=C(C(=O)N(C)C)CC(CC(=O)NCc2cccs2)C(=O)N1CCCN1CCCC1=O (stereo not drawn)	11%	11%	i	-2	i
CNc1ccc(Br)cc(C(=O)/C=C/c2cccc(OC)c2OC)c1=O	6%	5%	i	-12	i
COc1ccc(N(C(=O)c2snc(C(N)=O)c2N)C(C(=O)NC2CCCCC2)c2ccc(C)o2)cc1 (stereo not drawn)	?	-8%	i	-50*	?
CCOC(=O)CCn1nc(-c2ccc(Cl)cc2)cc1N	1%	1%	21µM*	0	?
Cc1cccc(NC2=CC(c3cccc(Br)c3)N(c3cccc(C)c3)C2=O)c1 (stereo not drawn)	.	.	i	.	i
O=C(Nc1ccc(S(=O)(=O)NCCc2ccccc2)cc1)c1ccc(Br)o1	-20%	-5%	i	-5	10µM*
Fc1ccc(CNc2ncnc3c2cnn3-c2ccccc2)cc1	?	-29%	i	-9	i
SMILES	HT1080-NT tox	HT1080 IDH1KD tx	KB-3-1 cytotox	IL1B secr inh	KB-V1 MDR tox
Cc1ccc(C(OCCN(C)C)c2cccc(C(F)(F)F)c2)cc1 (stereo not drawn)	-20%	-20%	i	-67*	i
CC(NC(=O)c1cc2cc(Br)ccc2oc1=N)c1ccccc1 (stereo not drawn)	2%	1%	.	-51*	.
CCOC(=O)c1cc(CC)sc1NC(=O)C1CC(=O)NN1Cc1ccccc1 (stereo not drawn)	?	21µM*	i	-60*	i
CCc1[nH]nc2c1C(c1ccc(Br)s1)C(C#N)=C(N)O2 (stereo not drawn)	?	?	?	-100*	i
CCN(CC)S(=O)(=O)c1ccc(NC(=O)C2c3ccccc3Oc3ccccc32)cc1	-17%	-20%	i	9	18µM*
Cc1csc2sc(-c3ccnc(SCC(=O)NCc4ccccc4)n3)c(C)c12	3.3µM*	2.3µM*	?	75	5.8µM*
Cc1ccc2nc(/C=C/c3ccc(N(C)C)cc3)ccc2c1	.	.	i	.	?
COc1ccc(-c2cc(-c3nnc(COC(=O)CC4CC5CCC4C5)o3)c3ccccc3n2)cc1OC (stereo not drawn)	-10%	-11%	?	0	9.2µM*
O=c1/c(=C\c2ccc(O)cc2)sc2nc(-c3ccccc3)c(-c3ccccc3)n12	3%	18%	i	-57*	i
CC1CCC(=C(C#N)C(=O)Nc2cccc(Cl)c2)CC1 (stereo not drawn)	0%	4%	i	-87*	i
CC(C)N(Cc1nc(-c2ccc(Cl)cc2)no1)C(=O)C(c1ccccc1)c1ccccc1	-18%	-24%	?	-11	?
Cc1ccc(Cn2c(O)c(N=O)c3ccccc32)cc1	-13%	-25%	i	-88*	i
Cc1cccc(NC(=O)COc2coc(CN3CCc4ccccc4C3)cc2=O)c1	-4%	-4%	i	-3	i
COC(=O)C(Cc1ccccc1)NC(=O)c1cc(=O)[nH]c2ccccc12 (stereo not drawn)	-1%	1%	i	-103*	i
CCCCN(CC)CCCNC(=O)c1cc2c(=O)[nH]c3ccccc3c2s1	?	?	?	-73*	i
CSc1nc(Cl)c(C#N)c(-c2ccc(C)cc2)n1	0%	4%	i	8	i
CC(Cc1c[nH]c2ccccc12)C(=O)NCc1ccco1 (stereo not drawn)	20%	20%	i	5	i
Cc1nn2c(C(F)(F)F)cc(-c3ccc(OC(C)C)cc3)nc2c1C#N	.	.	i	.	i
COc1ccc(C(C)=O)cc1CSc1nc2ccccc2c(=O)n1-c1ccccc1	?	-27%	i	0	i
N#Cc1c(-c2ccc3c(c2)OCO3)csc1N	-16%	-7%	?	-60*	?
COc1ccc(C2c3c(-c4ccccc4O)n[nH]c3C(=O)N2Cc2ccco2)cc1 (stereo not drawn)	?	?	i	-75*	i
O=C(NCc1ccccc1Cl)C1CCCN(C(=O)c2cnn(-c3ccc(F)cc3)c2-n2cccc2)C1 (stereo not drawn)	.	.	?	.	16µM*
NC(c1csc(Nc2ccc(C(=O)c3ccccc3)cc2)n1)c1ccccc1Cl (stereo not drawn)	?	?	?	-7	21µM*

Compound activity: PubChem, National Center for Advancing Translational Sciences (NCATS)
